# Unmarked numbers belong to inactive results. This is one part of the list. Active and inactive are the calls of the source.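 The calls were made as follows, unless noted: active = inhibition above the average of all tested compounds plus 3 SD (cut at about 40% in these data); inactive = the rest.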
# Assays:
# [1] = target: Bcl-2-like protein 1 (Homo sapiens) (UniProt Q07817); test: Bcl-xL inhibitors blocking Bim BH3 binding, confirmation, counter-screen for MCL1 inhibitor project, biochemical, fluorescence polarization (AID 2166;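 active = inhibition above a cutoff equal to the mean inhibition of all tested compounds plus 3 SD, cut at about 30% in these data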); conditions: GST-Bcl-xL / FITC-Bim BH3 peptide FP binding; at 10.9 µM; active compounds read high
# Sequence of Bcl-2-like protein 1 (Homo sapiens) (Q07817 whole entry, looked up): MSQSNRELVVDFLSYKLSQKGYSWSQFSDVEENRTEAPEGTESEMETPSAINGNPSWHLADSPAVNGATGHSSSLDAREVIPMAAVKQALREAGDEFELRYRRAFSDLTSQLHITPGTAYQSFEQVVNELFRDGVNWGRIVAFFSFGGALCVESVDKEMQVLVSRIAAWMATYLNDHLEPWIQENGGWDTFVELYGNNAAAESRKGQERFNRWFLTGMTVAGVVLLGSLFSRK
# [2] = target: Induced myeloid leukemia cell differentiation protein Mcl-1 (Homo sapiens) (UniProt Q07820); test: inhibitors of MCL1 binding to BIM-BH3, confirmation, biochemical, fluorescence polarization, triplicate (AID 2168); conditions: GST-MCL1 / FITC-Bim-BH3 fluorescence polarization; at 10.9 µM; active compounds read high;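 also: 0% = DMSO wells and 100% = unlabeled Bim-BH3 control peptide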
# Sequence of Induced myeloid leukemia cell differentiation protein Mcl-1 (Homo sapiens) (Q07820 whole entry, looked up): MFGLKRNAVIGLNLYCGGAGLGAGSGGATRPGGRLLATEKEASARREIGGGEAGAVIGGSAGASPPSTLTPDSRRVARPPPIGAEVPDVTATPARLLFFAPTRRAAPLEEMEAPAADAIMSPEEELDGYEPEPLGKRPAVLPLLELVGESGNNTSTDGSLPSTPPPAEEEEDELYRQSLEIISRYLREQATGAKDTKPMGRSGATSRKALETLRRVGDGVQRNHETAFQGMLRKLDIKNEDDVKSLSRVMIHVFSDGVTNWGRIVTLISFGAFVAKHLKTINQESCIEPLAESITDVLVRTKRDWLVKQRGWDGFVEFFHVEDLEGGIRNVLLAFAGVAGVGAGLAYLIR
# [3] = target: Glutathione S-transferase omega-1 (Homo sapiens) (UniProt P78417); test: GSTO1 inhibitor hit confirmation, counter-screen for RBBP9 inhibitor project, biochemical, fluorescence polarization, triplicate (AID 2176;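 active = inhibition above the primary screen's cutoff, its mean inhibition plus 3 SD, cut at about 35% in these data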;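 also: loss of polarization as inhibitors block binding of rhodamine sulfonate ester activity probe; 0% = GSTO1 with DMSO and 100% = wells lacking GSTO1 enzyme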); conditions: recombinant GSTO1, probe fluorescence polarization; at 5.96 µM; active compounds read high
# Sequence of Glutathione S-transferase omega-1 (Homo sapiens) (P78417 whole entry, looked up): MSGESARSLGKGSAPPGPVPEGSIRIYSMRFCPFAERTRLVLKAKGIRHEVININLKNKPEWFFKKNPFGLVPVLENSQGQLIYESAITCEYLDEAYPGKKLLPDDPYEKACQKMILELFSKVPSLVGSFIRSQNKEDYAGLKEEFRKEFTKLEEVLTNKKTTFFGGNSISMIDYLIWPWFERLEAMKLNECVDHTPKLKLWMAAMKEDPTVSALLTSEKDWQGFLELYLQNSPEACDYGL
# [4] = target: Lytic switch protein BZLF1 (Epstein-Barr virus (strain B95-8)) (UniProt P03206); test: EBV Zta binding to ZRE DNA, inhibitors, confirmation, biochemical, fluorescence polarization, triplicate (AID 2361;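 active = mean inhibition across triplicate runs above the hit threshold derived for the original primary screen, cut at about 33% in these data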;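 also: 0% = Zta with DMSO and 100% = wells lacking Zta protein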); conditions: at 11.1 µM, active compounds read high
# Sequence of Lytic switch protein BZLF1 (Epstein-Barr virus (strain B95-8)) (P03206 whole entry, looked up): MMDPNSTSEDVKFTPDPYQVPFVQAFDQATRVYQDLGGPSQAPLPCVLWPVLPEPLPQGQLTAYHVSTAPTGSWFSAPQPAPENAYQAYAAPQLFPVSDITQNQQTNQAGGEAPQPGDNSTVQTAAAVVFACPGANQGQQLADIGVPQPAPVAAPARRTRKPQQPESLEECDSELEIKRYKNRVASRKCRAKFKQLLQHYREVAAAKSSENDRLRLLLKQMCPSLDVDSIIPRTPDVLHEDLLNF
# [5] = tested on: Epstein-Barr virus nuclear antigen 1 (EBNA-1), Human herpesvirus 4; test: EBNA-1 DNA-binding inhibition, counter-screen for ZTA inhibitor project, biochemical, fluorescence polarization (AID 2362; call rule not given here); conditions: at 14.8 µM, active compounds read high
# [6] = compounds interfering with TAMRA-BSA probe, counter-screen for TCR-CD3 interaction inhibitor project, biochemical, fluorescence, TAMRA-labeled BSA (AID 652035; in the data active = inhibition above about 23%;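 also: 0% = buffer low control and 100% = reference high control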); conditions: TAMRA-labeled BSA probe fluorescence counterscreen; at 9.4 µM; active compounds read high
# [7] = tested on: T-cell receptor (TCR)-CD3 interaction, human; test: TCR-CD3 interaction inhibitors, retest, confirmation, biochemical, fluorescence, TAMRA-labeled TCR probe (AID 652036; in the data active = inhibition above about 19%); conditions: TAMRA-labeled TCR probe fluorescence binding assay; at 9.4 µM; active compounds read high
# [8] = target: Protein phosphatase methylesterase 1 (Homo sapiens) (UniProt Q9Y570); test: PME-1 inhibitor activity retest, confirmation, biochemical, fluorescence polarization, FP-Rh probe, triplicate (AID 2171;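 active = inhibition above the hit cutoff set in the earlier primary screen, cut at about 27% in these data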;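 also: 0% = enzyme with DMSO and 100% = wells lacking PME-1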); conditions: recombinant PME-1, FP-Rh probe fluorescence polarization; at 5.9 µM; active compounds read high
# Sequence of Protein phosphatase methylesterase 1 (Homo sapiens) (Q9Y570 whole entry, looked up): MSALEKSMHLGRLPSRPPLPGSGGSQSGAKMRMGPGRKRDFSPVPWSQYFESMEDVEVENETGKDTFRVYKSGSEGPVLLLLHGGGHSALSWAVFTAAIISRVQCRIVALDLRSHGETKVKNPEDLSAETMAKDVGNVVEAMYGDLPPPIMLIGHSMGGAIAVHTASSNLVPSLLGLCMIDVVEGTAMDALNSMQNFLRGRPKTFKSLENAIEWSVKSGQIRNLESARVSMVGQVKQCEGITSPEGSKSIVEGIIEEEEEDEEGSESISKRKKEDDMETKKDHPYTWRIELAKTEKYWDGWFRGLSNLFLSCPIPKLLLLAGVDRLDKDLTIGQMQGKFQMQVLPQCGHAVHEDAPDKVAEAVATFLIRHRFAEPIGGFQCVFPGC
smiles,measurement,setting,value
COC(=O)c1sc(NC(=S)NC(=O)c2ccc(C)cc2)nc1C,inhibition,[1],12.1%
same,inhibition,[2],19.3%
O=C1c2ccccc2C(=O)c2c1cccc2N1CCN(CCO)CC1,inhibition,[1],43.9% (active)
same,inhibition,[2],58.3% (active)
O=C(COC(=O)c1ccccc1C(=O)N1CCN(c2ccccc2)CC1)NCc1ccccc1,inhibition,[1],22.1%
same,inhibition,[2],16.5%
CCOC(=O)c1cc2n(c1N)-c1ccccc1C2=O,inhibition,[1],91.1% (active)
same,inhibition,[2],106% (active)
Cc1ccc(S(=O)(=O)C(C#N)c2nc3ccccc3nc2N2CCCC2)cc1C (stereo not drawn),inhibition,[1],74.9% (active)
same,inhibition,[2],82.8% (active)
same,inhibition,[3],26.5%
O=S(=O)([N-]c1nc2ccccc2nc1-[n+]1ccc(Cc2ccccc2)cc1)c1ccc(Br)s1,inhibition,[1],33.4% (active)
same,inhibition,[2],33.7%
N/C(=N\OC(=O)CCc1ccccc1)c1ccc(Cl)cc1,inhibition,[1],1.43%
same,inhibition,[2],-0.05%
COc1ccc(Cl)cc1NC(=O)CCS(=O)(=O)c1ccc(Br)cc1,inhibition,[1],6.91%
same,inhibition,[2],46.5% (active)
O=c1[nH]c2ccccc2n2c(-c3ccccc3)nnc12,inhibition,[1],36.7% (active)
same,inhibition,[2],34.5%
same,inhibition,[3],23.1%
COC(=O)c1cc(OCC(=O)NC2CCCc3ccccc32)cc(C(=O)OC)c1 (stereo not drawn),inhibition,[1],16.3%
same,inhibition,[2],28.4%
CC(C)(C)OC(=O)NCCCC1=CC2=CC(=O)C(C)(OC(=O)c3ccco3)C(=O)C2=CO1 (stereo not drawn),inhibition,[1],26.3%
same,inhibition,[2],36.3%
COC(=O)C[n+]1cccc2ccccc21,inhibition,[1],142% (active)
same,inhibition,[2],173% (active)
CN(C)c1ccc(Nc2c3c4c(cccc4n(C)c2=O)C(=O)c2ccccc2-3)cc1,inhibition,[1],80.1% (active)
same,inhibition,[2],91.2% (active)
Cc1ccc(C(=O)O)cc1-c1ccc(/C=C2\SC(=O)N(CC(=O)Nc3ccc4c(c3)OCO4)C2=O)o1,inhibition,[1],18.5%
same,inhibition,[2],60.8% (active)
COC(=O)[C@H]1[C@H]2C[C@H]3c4[nH]c5ccccc5c4CCN3C[C@@H]2CC[C@@H]1O,inhibition,[1],88.6% (active)
same,inhibition,[2],112% (active)
same,inhibition,[4],22.7%
same,inhibition,[5],-1.66%
COCCN(CCOC)c1nc(N)c2c(N)nc3c(c2c1C#N)CC(=O)N3Cc1ccc(Cl)cc1,inhibition,[1],9.48%
same,inhibition,[2],4.93%
CC12CCC(C(=O)N(NC(=O)c3ccccc3O)C1=O)C2(C)C (stereo not drawn),inhibition,[1],10.1%
same,inhibition,[2],41.1% (active)
same,inhibition,[6],23.1% (active)
same,inhibition,[7],30% (active)
O=C(Nc1ccc(Nc2ccccc2)cc1)Nc1ccccc1Cl,inhibition,[8],-2.21%
COc1ccc(C)cc1NC(=O)NNC(=O)c1cc2ccccc2cc1O,inhibition,[8],16.4%
CN(c1ccccc1)S(=O)(=O)c1ccc(NC(=O)c2ccc(-c3ccccc3)cc2)cc1,inhibition,[8],59.7% (active)

# From PubChem BioAssay
